Several values for one entry are separate records, joined by “and”; a condition that tells them apart may be missing. Equal entries are not always repeated. The panel holds about 83,000 compounds, 20% with a hit somewhere; the sample as a whole holds those more often.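 Percent growth is the endpoint: 0 to 100 indicates growth inhibition (40 means 60% inhibition), 0 means no net growth, and negative values indicate cell death.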 Activity calls are given as the source filed them. How the source made its calls: active means growth percent below 10; inactive means the rest.
Key:
Assay in all cases: NCI-60 one-dose screen, 48 h (100 = growth as untreated, 0 = no growth, -100 = all killed)
[1] = tested on: DU-145 prostate; settings: 10 µM unless noted
[2] = tested on: K-562 leukemia; settings: 10 µM
[3] = tested on: MALME-3M melanoma; settings: 10 µM
[4] = tested on: MDA-MB-231 breast; settings: 10 µM
[5] = tested on: RXF 393 renal; settings: 10 µM unless noted
[6] = tested on: SF-268 CNS; settings: 10 µM
[7] = tested on: SF-295 CNS; settings: 10 µM
[8] = tested on: SF-539 CNS; settings: 10 µM
[9] = tested on: UACC-257 melanoma; settings: 10 µM
[10] = tested on: M14 melanoma; settings: 10 µM
[11] = tested on: HCT-15 colon; settings: 10 µM
[12] = tested on: HT29 colon; settings: 10 µM
[13] = tested on: SNB-75 CNS; settings: 10 µM
[14] = tested on: SNB-19 CNS; settings: 10 µM
[15] = tested on: U251 CNS; settings: 10 µM unless noted
[16] = tested on: PC-3 prostate; settings: 10 µM
[17] = tested on: SK-MEL-5 melanoma; settings: 10 µM unless noted
[18] = tested on: UACC-62 melanoma; settings: 10 µM
[19] = tested on: LOX IMVI melanoma; settings: 10 µM unless noted
[20] = tested on: SK-MEL-28 melanoma; settings: 10 µM

| SMILES | growth [1] | growth [2] | growth [3] | growth [4] | growth [5] | growth [6] | growth [7] | growth [8] | growth [9] | growth [10] | growth [11] | growth [12] | growth [13] | growth [14] | growth [15] | growth [16] | growth [17] | growth [18] | growth [19] | growth [20] |
| --- | --- | --- | --- | --- | --- | --- | --- | --- | --- | --- | --- | --- | --- | --- | --- | --- | --- | --- | --- | --- |
| O=C(/C=C/c1ccccn1)c1ccccc1 | 60.5% (inactive) | 14% (inactive) | 91% (inactive) | 90.2% (inactive) | 90.6% (inactive) | 85.4% (inactive) | 87.5% (inactive) | 68.5% (inactive) | 72.9% (inactive) | 42.1% (inactive) | -8.15% (active) | -67.2% (active) | 66.2% (inactive) | 61.8% (inactive) | -31.4% (active) | 69.3% (inactive) | 74.7% (inactive) | 82.4% (inactive) | -31.2% (active) | 100% (inactive) |
| CCN(CC)c1ccc(NC(C(=O)c2ccccc2)c2ccccc2)cc1 (stereo not drawn) | 24.4% (inactive) | 10.4% (inactive) | 28.7% (inactive) | -34.1% (active) | 4.61% (active) | -22.8% (active) | 61.2% (inactive) | -50.1% (active) | 68.3% (inactive) | – | -16.4% (active) | 12.4% (inactive) | 81.7% (inactive) | 36.6% (inactive) | -17.5% (active) | 83.7% (inactive) | 78.8% (inactive) | 28.3% (inactive) | -43.4% (active) | – |
| Clc1ccc(/C=C/c2ccccn2)c(Cl)c1 | 116% (inactive) | 93.6% (inactive) | 102% (inactive) | 85.5% (inactive) | 108% (inactive) | 99% (inactive) | 94.5% (inactive) | 89.3% (inactive) | 99.7% (inactive) | 106% (inactive) | 68.2% (inactive) | 83.3% (inactive) | 61.2% (inactive) | 92.7% (inactive) | 79.1% (inactive) | 85.9% (inactive) | 81.6% (inactive) | 80.6% (inactive) | 91.3% (inactive) | 120% (inactive) |
| O=C(C(=Cc1ccccc1)C(=O)c1ccccc1)c1ccccc1 | 61.3% (inactive) and 102% (inactive) | 35.5% (inactive) and 93.8% (inactive) | 88.4% (inactive) and 108% (inactive) | 70.5% (inactive) and 74.8% (inactive) | 66.5% (inactive) and 98.8% (inactive) | 58.5% (inactive) and 83.3% (inactive) | 65.4% (inactive) and 97.7% (inactive) | 72.9% (inactive) and 96.9% (inactive) | 73% (inactive) and 83.7% (inactive) | – | 28.1% (inactive) and 88.8% (inactive) | 47.1% (inactive) and 91.2% (inactive) | 69.7% (inactive) and 81.4% (inactive) | 46.9% (inactive) and 92.4% (inactive) | 86.2% (inactive) | 48.3% (inactive) and 77.7% (inactive) | 66.6% (inactive) and 94.4% (inactive) | 48.8% (inactive) and 66.7% (inactive) | -56.4% (active) and 77.5% (inactive) | – |
| NNc1ccc2ccccc2c1 | 98.5% (inactive) and 111% (inactive) | 86% (inactive) and 115% (inactive) | 90.1% (inactive) and 96.8% (inactive) | 68.7% (inactive) and 90.1% (inactive) | 122% (inactive) and 98.9% (inactive) | 75.8% (inactive) and 96.8% (inactive) | 95.8% (inactive) and 102% (inactive) | 86% (inactive) and 100% (inactive) | 107% (inactive) and 105% (inactive) | 89.6% (inactive) and 96.8% (inactive) | 91.2% (inactive) and 97% (inactive) | 99.8% (inactive) and 104% (inactive) | 79.1% (inactive) and 75.7% (inactive) | 99% (inactive) and 102% (inactive) | 103% (inactive) and 101% (inactive) | 73% (inactive) and 82% (inactive) | 89.3% (inactive) and 87.6% (inactive) | 78% (inactive) and 99.9% (inactive) | 75.5% (inactive) and 91.7% (inactive) | – |
| CCCCCCCCCCCCCCCCCCOCC(COP(=O)([O-])OCC[N+](C)(C)C)OC (stereo not drawn) | 129% (inactive) | 104% (inactive) | 80.7% (inactive) | 74.4% (inactive) | 47.2% (inactive) | 79.6% (inactive) | 89.9% (inactive) | 88.8% (inactive) | 95% (inactive) | – | 61% (inactive) | 37.7% (inactive) | 84.4% (inactive) | 80.8% (inactive) | 72.4% (inactive) | 29.5% (inactive) | 62.5% (inactive) | 73.3% (inactive) | 84.6% (inactive) | – |

Reference: PubChem BioAssay (NCI)
